In the library only some 3.5% were active in any assay of this set; here they are far more common.
Pf apPOL block: Pf-apPOL inhibitors, biochemical, fluorescence | inhibition, % at 10 µM | actives 0.25% (n = 210,000) | Recombinant Pf-apPOL, molecular beacon fluorescence, 1.5 h | Plasmodium falciparum apicoplast DNA polymerase (apPOL)
mHTT-CaM PPI inh: mutant huntingtin-calmodulin interaction inhibitors – biochemical, AlphaScreen, primary screen. P42858. AlphaScreen His-mHTT/GST-CaM binding, luminescence. inhibition, % at 15 µM. actives 3.6% (n = 190,000);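 note: 0% = both proteins with DMSO and 100% = one protein alone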
Numbers without * were called inactive. Cut-off read from the data, not from the text of the source: active = inhibition above about 50%; inactive = the rest.

Results for COc1cccc(C=C2Oc3cc(OCC(C)=O)ccc3C2=O)c1 ?
Pf apPOL block: 0; mHTT-CaM PPI inh: 6

What do the screens show for `O=C(Nc1ccc2sccc2c1)c1ccc([N+](=O)[O-])s1`?
Pf apPOL block: 1; mHTT-CaM PPI inh: 15

What do the screens show for `COCC(=O)N1CCc2c(c(C(=O)NCc3cccc(C)c3)nn2C)C1`?
Pf apPOL block: -3; mHTT-CaM PPI inh: -2

What do the screens show for `CC(C)c1cc(C2CCCN2C(=O)Nc2ccccc2)on1` (stereo unspecified)?
Pf apPOL block: -4; mHTT-CaM PPI inh: -7

What do the screens show for `Cc1cc(C)c2c(c1)[nH]c1nnc(SCC(=O)NCc3ccccc3)nc12`?
Pf apPOL block: -4; mHTT-CaM PPI inh: 8

Results for CCOc1cccc2cc(C(=O)Nc3nnc(-c4ccno4)o3)oc12 ?
Pf apPOL block: 79*; mHTT-CaM PPI inh: 14

Results for CCC(C(=O)N1CCc2cn(CCOC)c3cccc(c23)C1)c1ccccc1 (stereo unspecified) ?
Pf apPOL block: -3; mHTT-CaM PPI inh: 63*

Results for COc1cccc(C2NC(=O)NC(C)=C2C(=O)Nc2ccc(Cl)cc2)c1OC (stereo unspecified) ?
Pf apPOL block: -2; mHTT-CaM PPI inh: 30

What do the screens show for `OC(C#CC1CC1)c1ccco1` (stereo unspecified)?
Pf apPOL block: -8; mHTT-CaM PPI inh: 100*

How did O=C(NCCCN1CCN(c2cccc(Cl)c2)CC1)C1CCN(c2ccncc2)CC1 do in these assays?
Pf apPOL block: 7; mHTT-CaM PPI inh: 95*

Results for CN1C/C(=C\c2ccncc2)C(=O)/C(=C/c2ccncc2)C1 ?
Pf apPOL block: -6; mHTT-CaM PPI inh: 3

What do the screens show for `Cc1ccc(NC(=O)C2CC(=O)N(CCc3c[nH]c4ccc(Cl)cc34)C2)cc1C` (stereo unspecified)?
Pf apPOL block: -2; mHTT-CaM PPI inh: 100*

What do the screens show for `O=Cc1cc(OCc2ccccc2)ccc1O`?
Pf apPOL block: -3; mHTT-CaM PPI inh: 76*

What do the screens show for `O=C(Nc1ccc2c(c1)OCCO2)c1ccc(Br)cc1`?
Pf apPOL block: 1; mHTT-CaM PPI inh: 96*

How did CC1CCN(C(=O)C2CCCN(S(=O)(=O)c3ccc(Br)s3)C2)CC1 (stereo unspecified) do in these assays?
Pf apPOL block: -4; mHTT-CaM PPI inh: -5

Results for Cc1ccc(F)cc1NS(=O)(=O)c1c[nH]c2ncccc12 ?
Pf apPOL block: 5; mHTT-CaM PPI inh: -3

How did Cc1sc2ccn(CC(C)C)c(=O)c2c1C(=O)N1CCCC(C)C1 (stereo unspecified) do in these assays?
Pf apPOL block: 3; mHTT-CaM PPI inh: 10

Results for Nc1c(N)c(N)c(N)c(N)c1N ?
mHTT-CaM PPI inh: 64*

How did N#Cc1ccc(NC(=O)c2sc3ccccc3c2Cl)cc1 do in these assays?
Pf apPOL block: -8

Results for CSc1nc(N(C)C)nc(N2C(=N)N(c3ccc(Cl)cc3)C(=O)C2C)n1 (stereo unspecified) ?
Pf apPOL block: 1; mHTT-CaM PPI inh: 4

What do the screens show for `CC1(C)CC(=O)C2=C(C1)NC1=C(C(=O)c3ccccc31)C2c1cccs1` (stereo unspecified)?
Pf apPOL block: 0; mHTT-CaM PPI inh: 47

How did CC(=O)N1CCc2[nH]c3ccc(C(=O)N4CCN(Cc5ccccc5)CC4)cc3c2C1 do in these assays?
Pf apPOL block: 0; mHTT-CaM PPI inh: 38

How did Nc1ccc(S(=O)(=O)Nc2cccc3cccnc23)cc1 do in these assays?
Pf apPOL block: -2; mHTT-CaM PPI inh: 57*

How did O[C@H]1CN(Cc2cccs2)[C@@H](c2ccccc2)C[C@@H]1n1cc(C2CC2)nn1 do in these assays?
Pf apPOL block: -3; mHTT-CaM PPI inh: 18

What do the screens show for `O=C(c1ccc(C#CC2(O)CCCCC2)cc1)N1CCN(c2ccc(F)cc2)CC1`?
Pf apPOL block: -14; mHTT-CaM PPI inh: 52*

How did COc1ccc(C(=O)N2CCC(n3c(-c4ccoc4)nc4cccnc43)C2)cc1F (stereo unspecified) do in these assays?
Pf apPOL block: 4; mHTT-CaM PPI inh: 63*

What do the screens show for `CC(C)n1c(=O)c(NCc2ccc(F)c(Cl)c2)nc2ccncc21`?
Pf apPOL block: -16; mHTT-CaM PPI inh: 87*

What do the screens show for `CNc1cc(Nc2ccc(C)cc2)c2c3c(onc13)-c1ccccc1C2=O`?
Pf apPOL block: 2; mHTT-CaM PPI inh: 95*

Results for COc1ccc(-n2nc(C(=O)Nc3ccc(F)cc3)c3ccccc3c2=O)c(OC)c1 ?
Pf apPOL block: -4; mHTT-CaM PPI inh: -7

How did O=C(Nc1ccc(S(=O)(=O)Nc2nccs2)cc1)C(Cl)Cl do in these assays?
Pf apPOL block: -6; mHTT-CaM PPI inh: 7

How did C=CC[n+]1c(N)sc2cc(SC)ccc21 do in these assays?
Pf apPOL block: 0; mHTT-CaM PPI inh: -13

Results for CSc1nnc2c(n1)OC(c1ccccn1)Nc1ccc(Br)cc1-2 (stereo unspecified) ?
Pf apPOL block: -10; mHTT-CaM PPI inh: 22

Results for CC(C)(C)N=C1Nc2ccccc2NC12CCCN(C(=O)Nc1ccc3c(c1)OCCO3)C2 (stereo unspecified) ?
Pf apPOL block: 1; mHTT-CaM PPI inh: 94*

Results for COc1ccc(C2=N/C(=C\c3ccc([N+](=O)[O-])cc3)C(=O)O2)c(Br)c1 ?
Pf apPOL block: -1; mHTT-CaM PPI inh: -5

Results for CC1CC(=O)N(c2ccc(N3CCN(c4cccc(Cl)c4)CC3)c([N+](=O)[O-])c2)C1=O (stereo unspecified) ?
Pf apPOL block: -14; mHTT-CaM PPI inh: 46

How did Cc1sc2cc(C(=O)N3CCCCC3)[nH]c2c1CN1CCOCC1 do in these assays?
Pf apPOL block: 4; mHTT-CaM PPI inh: 31

How did CCC(C)(C(=O)NC1CCCCC1)N(C)C(=O)Cc1c[nH]c2ccccc12 (stereo unspecified) do in these assays?
Pf apPOL block: -2; mHTT-CaM PPI inh: 7

What do the screens show for `COc1cccc(CNc2ccc3c(c2)ncn3C2CCCCC2)c1OC`?
Pf apPOL block: 0; mHTT-CaM PPI inh: 41

Results for OCCN=C1CCc2c1[nH]c1ccc(C3CCCCC3)cc21 ?
Pf apPOL block: -5; mHTT-CaM PPI inh: 58*

What do the screens show for `CCOc1ccc(/C=C2\C(=O)Nc3ccc(Cl)cc32)cc1`?
Pf apPOL block: -4; mHTT-CaM PPI inh: 25

How did O=S(=O)(c1cc(Br)c(Br)s1)N1CCN(c2ccccn2)CC1 do in these assays?
Pf apPOL block: -4; mHTT-CaM PPI inh: -7

Results for CC(C)(C)c1cc(Br)cc(C=O)c1O ?
Pf apPOL block: 2; mHTT-CaM PPI inh: 3

Results for O=C(Nc1nnc(C2CC(=O)N(c3ccccc3)C2)o1)c1ccccc1 (stereo unspecified) ?
Pf apPOL block: -1; mHTT-CaM PPI inh: 2

How did CCCCSc1nnc2c(n1)OC(/C=C/c1ccco1)Nc1ccccc1-2 (stereo unspecified) do in these assays?
Pf apPOL block: 16; mHTT-CaM PPI inh: 32

How did CN1CCCN(Cc2ccccc2[N+](=O)[O-])CC1 do in these assays?
Pf apPOL block: -6; mHTT-CaM PPI inh: -11

How did O=C(NCc1ccccn1)C1COCC(=O)N1Cc1ccccc1 (stereo unspecified) do in these assays?
Pf apPOL block: -4; mHTT-CaM PPI inh: 14

How did CN1CCc2cc(C(CNC(=O)c3cccs3)N3CCOCC3)ccc21 (stereo unspecified) do in these assays?
Pf apPOL block: -19; mHTT-CaM PPI inh: 95*

Compound activity: PubChem BioAssay, University of Kansas High Throughput Screening Laboratory
